Measurements taken from PubChem BioAssay AID1159580 (chemical genetic matrix, 2015).
Among all 5,500 compounds or so, about 2,000 (36%) were called active. Another 18% or so got no clear call; they are omitted. No stated cut-off is given here; in the data, active means normalized growth mostly below about 0.91 (no sharp cut-off); inconclusive means no clear call, values can overlap the other calls; inactive means mostly above about 0.92. The list shows a part of the results.

Assay: chemical genetic growth profiling, strain panel (AID 1159580);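 further: tested at 20 µM; growth read once vehicle control cultures reached saturation at 30 °C; 1 = growth at the plate median or of vehicle wells; lower values mean less growth of the strain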
Details: growth OD
[1] = S. cerevisiae deletion strains, locus YJR075W, strain HOC1, hits give low values
[2] = S. cerevisiae deletion strains, locus YMR307W, strain GAS1, hits give low values
[3] = S. cerevisiae deletion strains, locus YNL153C, strain GIM3, hits give low values

Measured: normalized growth

CN1CCC(c2c[nH]c3ccc(O)cc23)CC1
inactive: S. cerevisiae deletion strains, locus YAL040C, strain CLN3, hits give low values 0.986 | S. cerevisiae deletion strains, locus YCL061C, strain MRC1 (second series), hits give low values 1.01 | S. cerevisiae deletion strains, locus YDR150W, strain NUM1, hits give low values 1.01 | S. cerevisiae deletion strains, locus YDR363W, strain ESC2, hits give low values 1 | S. cerevisiae deletion strains, locus YER002W, strain NOP16, hits give low values 0.987 | [1] 1.01 | [2] 0.988 | [3] 0.948 | S. cerevisiae deletion strains, locus YNL175C, strain NOP13, hits give low values 1.01 | S. cerevisiae deletion strains, locus YNL197C, strain WHI3, hits give low values 0.999 | S. cerevisiae deletion strains, locus YNL224C, strain SQS1, hits give low values 1.02 | S. cerevisiae deletion strains, locus YOR083W, strain WHI5 (second series), hits give low values 1.04 | S. cerevisiae deletion strains, locus YPL055C, strain LGE1, hits give low values 0.996

CSCCC(NC=O)C(=O)NC(C)C(=O)O (stereo not drawn)
inactive: S. cerevisiae deletion strains, locus YBR021W, strain FUR4, hits give low values 0.982 | S. cerevisiae deletion strains, locus YBR229C, strain ROT2, hits give low values 0.989 | S. cerevisiae deletion strains, locus YCL029C, strain bik1, hits give low values 0.983 | S. cerevisiae deletion strains, locus YDL035C, strain GPR1, hits give low values 1.01 | S. cerevisiae deletion strains, locus YDL074C, strain BRE1, hits give low values 1.02 | S. cerevisiae deletion strains, locus YDL101C, strain DUN1, hits give low values 0.998 | S. cerevisiae deletion strains, locus YDL134C, strain PPH21, hits give low values 0.989 | S. cerevisiae deletion strains, locus YDL185W, strain tfp1, hits give low values 0.977 | S. cerevisiae deletion strains, locus YDL192W, strain arf1, hits give low values 0.972 | S. cerevisiae deletion strains, locus YDR101C, strain arx1, hits give low values 0.983 | S. cerevisiae deletion strains, locus YDR162C, strain NBP2, hits give low values 0.997 | S. cerevisiae deletion strains, locus YDR318W, strain mcm21, hits give low values 0.988 | S. cerevisiae deletion strains, locus YDR388W, hits give low values 0.985 | S. cerevisiae deletion strains, locus YDR502C, strain sam2, hits give low values 0.992 | S. cerevisiae deletion strains, locus YEL061C, strain CIN8, hits give low values 0.995 | S. cerevisiae deletion strains, locus YER110C, hits give low values 0.976 | S. cerevisiae deletion strains, locus YER155C, strain BEM2, hits give low values 0.993 | S. cerevisiae deletion strains, locus YER167W, strain BCK2, hits give low values 0.988 | S. cerevisiae deletion strains, locus YGL078C, strain dbp3, hits give low values 0.978 | S. cerevisiae deletion strains, locus YGL086W, strain mad1, hits give low values 0.996 | S. cerevisiae deletion strains, locus YGL248W, strain PDE1, hits give low values 1.01 | S. cerevisiae deletion strains, locus YGR078C, strain PAC10, hits give low values 1.03 | S. cerevisiae deletion strains, locus YGR135W, strain pre9, hits give low values 0.984 | S. cerevisiae deletion strains, locus YGR229C, strain SMI1, hits give low values 0.995 | S. cerevisiae deletion strains, locus YGR252W, strain gcn5, hits give low values 0.972 | S. cerevisiae deletion strains, locus YHR030C, strain SLT2, hits give low values 0.989 | S. cerevisiae deletion strains, locus YHR079C, strain IRE1 (second series), hits give low values 0.988 | S. cerevisiae deletion strains, locus YHR094C, strain hxt1, hits give low values 0.978 | S. cerevisiae deletion strains, locus YHR129C, strain ARP1, hits give low values 0.996 | S. cerevisiae deletion strains, locus YHR200W, strain rpn10, hits give low values 0.987 | S. cerevisiae deletion strains, locus YIL066C, strain RNR3, hits give low values 1 | S. cerevisiae deletion strains, locus YIL073C, strain SPO22, hits give low values 0.943 | S. cerevisiae deletion strains, locus YIL125W, strain kgd1, hits give low values 0.987 | S. cerevisiae deletion strains, locus YIR030C, strain dcg1, hits give low values 0.983 | S. cerevisiae deletion strains, locus YJL095W, strain BCK1, hits give low values 1.04 | S. cerevisiae deletion strains, locus YJL134W, strain LCB3, hits give low values 0.991 | S. cerevisiae deletion strains, locus YJL168C, strain set2, hits give low values 0.985 | S. cerevisiae deletion strains, locus YJL187C, strain SWE1 (second series), hits give low values 1.01 | S. cerevisiae deletion strains, locus YJR043C, strain POL32, hits give low values 1.02 | [1] 1.01 | S. cerevisiae deletion strains, locus YKL009W, strain mrt4, hits give low values 0.974 | S. cerevisiae deletion strains, locus YKL068W, hits give low values 0.986 | S. cerevisiae deletion strains, locus YKL085W, strain MDH1 (second series), hits give low values 1.01 | S. cerevisiae deletion strains, locus YKL085W, strain MDH1, hits give low values 1.01 | S. cerevisiae deletion strains, locus YKL190W, strain CNB1, hits give low values 1 | S. cerevisiae deletion strains, locus YKR001C, strain vps1, hits give low values 0.988 | S. cerevisiae deletion strains, locus YLR039C, strain RIC1, hits give low values 1.01 | S. cerevisiae deletion strains, locus YLR058C, strain SHM2, hits give low values 0.996 | S. cerevisiae deletion strains, locus YLR102C, strain apc9, hits give low values 0.98 | S. cerevisiae deletion strains, locus YLR262C, strain YPT6, hits give low values 1.04 | S. cerevisiae deletion strains, locus YLR268W, strain sec22, hits give low values 0.987 | S. cerevisiae deletion strains, locus YLR330W, strain CHS5, hits give low values 0.99 | S. cerevisiae deletion strains, locus YLR342W, strain FKS1 (second series), hits give low values 0.987 | S. cerevisiae deletion strains, locus YLR371W, strain rom2, hits give low values 0.972 | S. cerevisiae deletion strains, locus YLR418C, strain cdc73, hits give low values 0.994 | S. cerevisiae deletion strains, locus YML016C, strain PPZ1, hits give low values 0.993 | S. cerevisiae deletion strains, locus YML032C, strain rad52, hits give low values 0.987 | S. cerevisiae deletion strains, locus YML124C, strain tub3, hits give low values 0.981 | S. cerevisiae deletion strains, locus YMR078C, strain ctf18, hits give low values 0.984 | S. cerevisiae deletion strains, locus YMR223W, strain ubp8, hits give low values 0.986 | S. cerevisiae deletion strains, locus YMR263W, strain SAP30, hits give low values 1.01 | [2] 0.872 | S. cerevisiae deletion strains, locus YNL067W, strain RPL9B, hits give low values 1.03 | [3] 1.04 | S. cerevisiae deletion strains, locus YNL233W, strain BNI4, hits give low values 1.01 | S. cerevisiae deletion strains, locus YNL250W, strain rad50, hits give low values 0.983 | S. cerevisiae deletion strains, locus YNL271C, strain bni1, hits give low values 0.968 | S. cerevisiae deletion strains, locus YNL298W, strain CLA4, hits give low values 0.99 | S. cerevisiae deletion strains, locus YNL307C, strain MCK1, hits give low values 0.989 | S. cerevisiae deletion strains, locus YNR052C, strain pop2, hits give low values 0.983 | S. cerevisiae deletion strains, locus YOL006C, strain TOP1, hits give low values 1.05 | S. cerevisiae deletion strains, locus YOL012C, strain htz1 1.02 | S. cerevisiae deletion strains, locus YOL147C, strain pex11, hits give low values 0.983 | S. cerevisiae deletion strains, locus YOR061W, strain CKA2, hits give low values 0.993 | S. cerevisiae deletion strains, locus YOR069W, strain VPS5, hits give low values 0.983 | S. cerevisiae deletion strains, locus YOR136W, strain idh2, hits give low values 0.995 | S. cerevisiae deletion strains, locus YOR144C, strain elg1, hits give low values 0.984 | S. cerevisiae deletion strains, locus YOR184W, strain ser1, hits give low values 0.995 | S. cerevisiae deletion strains, locus YOR316C, strain cot1, hits give low values 0.972 | S. cerevisiae deletion strains, locus YPR119W, strain clb2, hits give low values 0.991 | S. cerevisiae deletion strains, locus YPR141C, strain kar3, hits give low values 0.978 | S. cerevisiae deletion strains, locus YPR163C, strain tif3, hits give low values 0.988 | S. cerevisiae deletion strains, locus YPR167C, strain met16, hits give low values 0.978 | S. cerevisiae deletion strains, strain wtn01, hits give low values 0.992 | S. cerevisiae strains, strain wild type, hits give low values 0.996
